HEK293 cAMP ctrl: counter-screen for TSHR agonists: cAMP increase in parental HEK293. parental HEK293 CNG cAMP sensor, membrane potential fluorescence. Potency, µM (highest dose often 57.1 µM), actives largely listed as activators. 73,000 tested, 2.5% active. AID 938; also: nearly all actives have a fitted effect of over 55% in size
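Parental HEK 293 cells stably expressing a cAMP-gated CNG channel were loaded with membrane potential dye containing 100 uM RO 20-1724 for 60 min. Compound added for 30 min; depolarization read as fluorescence intensity at 590 nm.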
Hsp90 Hop PPI: changes Hsp90-Hop TPR2A binding signal, up or down; AlphaScreen TPR2A-His6 binding biotin-Hsp90 C-terminal peptide; Potency, µM (top dose mostly 57 µM); 71,000 tested, 0.44% active; active = well fitted curve in either direction with a large enough effect; inconclusive = small, poorly fitted or top-dose-only effect, or another doubt
BRCT PPI red: disrupts BRCA1 BRCT binding to phosphoprotein, red fluorophore readout; BRCT-phosphopeptide binding, red fluorescence polarization; P38398; 75,000 tested, 0.03% active; AID 892; Potency, µM (top dose mostly 76.9 µM), usual class: inhibitors
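Fluorescence polarization: 100 nM His-tagged BRCA1 BRCT with 100 nM TAMRA-labelled phospho-BACH1 decapeptide, phosphate buffer pH 7.3 with 150 mM NaCl, DTT, 0.01% Tween 20; 12 min RT. Binding inhibition seen as FP decrease.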
YjeE inh: inhibitors of E. coli YjeE (TsaE); purified YjeE enzyme, qHTS inhibition assay; P0AF67; 71,000 tested, 0.05% active; Potency, µM
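Fluorescence polarization of a BODIPY Texas Red–ADP probe (2 uM) bound to purified YjeE (10 uM) was read after 15 min room-temperature incubation with compounds. Loss of polarization marks inhibitors; ADP serves as titrated control.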
TSHR ag: activates the human thyroid stimulating hormone receptor; Potency, µM (top dose mostly 57.1 µM), most hits filed as activators; 73,000 tested, 0.48% active; HEK293-CNG-TSHR cells (CNG channel as cAMP sensor), membrane potential dye, cAMP; active = well fitted activation curve with a large enough effect in the main read-out, with a control signal flat, not every such curve was filed as active; inconclusive = small, poorly fitted or top-dose-only effect, or a change in a side signal; inactive = no such curve, though single readings can be large or run the other way; reference of the percent scale not stated here;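 also: the control signal comes from parental cells without the receptor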
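HEK 293 cells stably expressing TSHR and a modified CNG channel, with CNG-only parental cells as counterscreen, were preloaded 60 min at room temperature with membrane potential dye containing 100 uM RO 20-1724. Compound exposure was 30 min, and depolarization was read as fluorescence at 590 nm.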
BRCT inh green: BRCA1 BRCT-phosphoprotein interaction inhibition. BRCA1 BRCT-phosphopeptide binding, green fluorescence polarization. P38398. Potency, µM (series often up to 76.9 µM), hits mostly inhibitors. 75,000 tested, 0.05% active
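Compounds were incubated for 12 min at room temperature with a complex of 100 nM fluorescein-tagged pBACH1 decapeptide and 250 nM His-tagged BRCT protein. Buffer was phosphate pH 7.3 with EDTA, DTT and Tween 20. Disruption of binding lowers the polarization signal.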
Hits are given with their value; i = inactive; ? = inconclusive; nt = no result given; ! = not confirmed by another sample; [ ] = dose if it differs, or a comment. Rows were chosen to be rich in hits. Some 3.3% of all compounds tested hit in one or more screens of this group. Unless noted, calls follow the shape of the dose curve; as a rule, active = well fitted curve in the direction sought with a large enough effect; inconclusive = small, poorly fitted or top-dose-only effect, or another doubt; inactive = no such curve, though single readings can be large; an effect the other way counts as inactive or inconclusive.

SMILES	HEK293 cAMP ctrl	Hsp90 Hop PPI	BRCT PPI red	YjeE inh	TSHR ag	BRCT inh green
CCOC(=O)c1ccccc1NC(=O)CSc1nnnn1C1CCCCC1	32µM	i	i	i	?	i
N#C/C(=C\c1ccc(O)c(O)c1)C(=O)NCCCc1ccccc1	i	5.01µM!	i	i	i	i
Cc1cc(NC(=O)Nc2ccc(N(C)C)cc2)c2cc(F)cc(F)c2n1	i	7.9µM	i	i	i	i
Ic1ccc2c(c1)N(c1ccccc1)c1cc(Nc3ccc4nc5ccc(I)cc5[n+](-c5ccccc5)c4c3)ccc1N2	i[11.4 µM]	i[11 µM]	i[15.4 µM]	?	i[11.4 µM]	i[15.4 µM]
CC(C)=NO[C@@H](C)CN1CCCc2nc(C)c(C)cc21	i[11.4 µM]	nt	i[15.4 µM]	nt	i[11.4 µM]	i[15.4 µM]
COc1ccc2[nH]cc(CCNc3ncncc3-c3ccccc3C)c2c1	?	i	i	?	?	i
CC(=O)c1c(O)c(C)c(O)c2c1OC1=CC(=O)[C@H](C(C)=O)C(=O)[C@]12C	i	i	nt	i	i	nt
COc1ccccc1N1CCN(C(c2ccccc2Cl)c2nnnn2C(C)(C)C)CC1 (configuration not stated)	?	i	i	i	?	i
Cc1noc(C)c1-c1nccc(N2CCN(C)CC2)n1	?	i	i	i	?	i
O=C(CSc1nc2ccccc2c(=O)n1Cc1ccco1)c1ccc(F)cc1	25µM	i	i	i	?	i
COc1ccc(C2=CC(c3c(C)nn(-c4ccccc4)c3Cl)n3nnnc3N2)cc1OC (configuration not stated)	i	i	i	i	?	i
O=C(c1ccco1)N1CCCC(c2nc(-c3ccc(S(=O)(=O)NCc4ccccc4)cc3)no2)C1 (configuration not stated)	25µM	i	i	i	?	i
C=C(CO)[C@H]1Cc2c(ccc3c2O[C@H]2COc4cc(OC)c(OC)cc4[C@@H]2C3=O)O1	i	i	nt	i	i	nt
Cc1nc2cnc(N(C)C)nc2n(Cc2cccs2)c1=O	i	i	i	i	i	i
CCOc1ccc(-c2nnc(SCc3nnc(-c4ccccc4)o3)n2-c2ccccc2F)cc1	12.6µM	i	i	i	?	i
COc1cccc([C@@H]2Oc3ccc(OC)cc3/C(=N/O[C@@H](C)CN3CCCc4nc(C)c(C)cc43)[C@@H]2O)c1	4µM	nt	i[15.4 µM]	nt	?	i[15.4 µM]
COCCn1c(=O)c(-c2cccc(C#N)c2)nc2cnc(Nc3ccccc3)nc21	0.251µM	i	i	i	?	i
CCOC(=O)c1ccccc1NC(=O)CSc1nnc(COc2ccccc2C)n1C	16µM	i	i	i	?	i
COC(=O)c1ccccc1NC(=O)CSc1nnnn1C1CCCCC1	i	i	i	i	i	i
CCNc1nc(NC(C)C)nc(N(C#N)Cc2ccccc2)n1	i	i	i	i	i	i
CCCCC[C@H](O)C=C[C@H]1[C@H](O)CC(=O)[C@H]1CCCCCCC(=O)O	0.01µM	?	i	i	?	i
NCCNCCNCCNCCN	i	5.01µM	i	i	i	i
NCCC(O)C(=O)NC1C[C@@H](N)[C@H](O[C@@H]2OC(CN)C(O)C(O)C2O)C(O)[C@H]1O[C@H]1OC(CO)C(O)C(N)C1O (some centres not stated)	nt	nt	i	nt	nt	i[3.08 µM]
c1ccc(CN(Cc2ccco2)C(c2ccncc2)c2nnnn2C2CCCC2)cc1 (configuration not stated)	10µM	i	i	i	?	i
COC(=O)c1cc(CSc2nc3ccc(C)cc3[nH]2)oc1C	20µM	i	i	i	?	i
SMILES	HEK293 cAMP ctrl	Hsp90 Hop PPI	BRCT PPI red	YjeE inh	TSHR ag	BRCT inh green
O=C(Nc1ccccn1)c1c(O)c2cccc3c2n(c1=O)CCC3	i	i	i	i	i	i
Cn1nnc2cc(C(=O)NCc3ccc4c(c3)OCO4)ccc21	i	i	i	i	i	i
CCCC[S@@](=N)(=O)CC[C@@H](N)C(=O)O	?	i	i	i	?	i
CCc1ccc(-c2cn(-c3nc(C)cc(C)n3)c(=N)o2)cc1	25µM	i	i	i	?	i
COc1ccc(N(C(=O)c2ccco2)C(C(=O)NC2CCCC2)c2ccc(N(C)C)cc2)cc1OC (configuration not stated)	i	i	i	i	i	i
CCOc1ccc(-c2nc(C#N)c(NCc3ccc4c(c3)OCO4)o2)cc1	i	i	i	i	nt	i
CN(C)c1ccc(-c2ccc3ncnc(NC4CC4)c3c2)cc1	i	i	i	i	i	i
Cc1cccc2c1Oc1ccccc1[C@@H]2NC(=O)c1ccc([N+](=O)[O-])cc1	?	i[11 µM]	i[15.4 µM]	i	?	i[15.4 µM]
O=C(NCC1CC1)[C@@H]1C[C@H]1[C@@H](NP(=O)(c1ccccc1)c1ccccc1)c1ccccc1	12.6µM	i	i	i	?	i
N#CC(=NCCO)C1=C(O)c2ccccc2C1=O	i[11.4 µM]	i[11 µM]	i[15.4 µM]	i	i[11.4 µM]	i[15.4 µM]
COc1ccc2nc(N3CCC(C)CC3)c(C#N)cc2c1	i	25µM	i	i	i	i
Cn1c(Cn2nnc3ccccc32)nnc1SCC(=O)NCc1ccc2c(c1)OCO2	i	i	i	i	i	i
CCCCC[C@H](O)/C=C\[C@H]1[C@H](C/C=C\CCCC(=O)O)[C@@H](O)C[C@H]1O (tested in a mixture with another compound)	13µM	i	i	i	?	i
CCC(C)(C)n1nnnc1CN(Cc1ccc(Cl)cc1)Cc1ccco1	10µM	?	i	i	?	i
N#C/C(=C\c1ccc(O)c(O)c1)C(=O)OCCc1cccs1	i	3.98µM	i	i	i	i
CC(=O)NC(CCS(C)(=O)=O)C(=O)Nc1ccc(C)c(F)c1 (configuration not stated)	i	i	i	i	i	i
CC1=C/C(=C(/c2ccc(O)c(C)c2)c2ccccc2C(=O)O)C=CC1=O	i[11.4 µM]	i[11 µM]	i[15.4 µM]	i	i[11.4 µM]	i[15.4 µM]
COC(=O)C1(Cc2ccccc2)C2c3cc(C(=O)N4CCCC4)n(Cc4ccc(OC(F)(F)F)cc4)c3CC2CN1C(=O)c1ccccc1 (configuration not stated)	1.3µM	i	i	i	?	i
CCN(c1cccc(C(F)(F)F)c1)S(=O)(=O)c1ccc2c(c1)CCN2C(=O)C1CC1	25µM	i	i	i	?	i
CS(=O)(=O)N1CCC2(CCCN(c3cccc(-c4ccccc4)c3)C2)CC1	i	i	i	i	i	i
COC(=O)[C@H](NC(=O)c1cc(-c2ccccc2)nc2ccccc12)c1ccccc1	13µM	i	i	i	?	i
COc1ccc(OC)c(NC(=O)CSCc2cnn(-c3ccccc3)c2-n2cccc2)c1	25µM	i	i	i	?	i

Assay outcomes deposited in PubChem by National Center for Advancing Translational Sciences (NCATS).
